Assay outcomes as filed in PubChem BioAssay.
Rows were chosen to be rich in hits. Some 2.5% of all compounds tested hit in one or more screens of this group.
Pol kappa inh = blocks human DNA polymerase kappa activity; Q9UBT6; purified Pol kappa, fluorescent DNA synthesis assay, 10 min; Potency, µM (series often up to 107 µM), for the others: top-dose activity, negative = inhibition, actives largely listed as inhibitors; actives 0.53% (n = 400,000); AID 588579; also: % is scaled to controls: 0 for no effect and ±100 for the full control effect
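Enzyme at 10 nM met test compounds for 15 min at room temperature. Substrate addition (50 nM final) began the reaction, which was monitored by fluorescence at 0 and 10 min.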
Pol eta inh = blocks human DNA polymerase eta activity. actives 1.2% (n = 390,000). recombinant Pol eta, fluorescent DNA replication assay. Potency, µM (doses to about 114 µM), inactives show at the top dose activity change, negative = inhibition, usual class: inhibitors. Q9Y253. AID 588591; also: % is scaled to controls: 0 for no effect and ±100 for the full control effect
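Fluorescent replication assay: 50 nM final substrate added after a 15 min room-temperature compound preincubation with 10 nM enzyme. Signal taken at 0 min and again at 10 min.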
POLI inh = blocks human DNA polymerase iota activity; Q9UNA4; Pol iota fluorescent replication assay, 10 min; Potency, µM (titrated, usually from 115 µM), inactives show at the top dose activity, negative = inhibition, most hits filed as inhibitors; actives 1% (n = 390,000); AID 588590
Target sequence (Q9UNA4 whole entry, looked up): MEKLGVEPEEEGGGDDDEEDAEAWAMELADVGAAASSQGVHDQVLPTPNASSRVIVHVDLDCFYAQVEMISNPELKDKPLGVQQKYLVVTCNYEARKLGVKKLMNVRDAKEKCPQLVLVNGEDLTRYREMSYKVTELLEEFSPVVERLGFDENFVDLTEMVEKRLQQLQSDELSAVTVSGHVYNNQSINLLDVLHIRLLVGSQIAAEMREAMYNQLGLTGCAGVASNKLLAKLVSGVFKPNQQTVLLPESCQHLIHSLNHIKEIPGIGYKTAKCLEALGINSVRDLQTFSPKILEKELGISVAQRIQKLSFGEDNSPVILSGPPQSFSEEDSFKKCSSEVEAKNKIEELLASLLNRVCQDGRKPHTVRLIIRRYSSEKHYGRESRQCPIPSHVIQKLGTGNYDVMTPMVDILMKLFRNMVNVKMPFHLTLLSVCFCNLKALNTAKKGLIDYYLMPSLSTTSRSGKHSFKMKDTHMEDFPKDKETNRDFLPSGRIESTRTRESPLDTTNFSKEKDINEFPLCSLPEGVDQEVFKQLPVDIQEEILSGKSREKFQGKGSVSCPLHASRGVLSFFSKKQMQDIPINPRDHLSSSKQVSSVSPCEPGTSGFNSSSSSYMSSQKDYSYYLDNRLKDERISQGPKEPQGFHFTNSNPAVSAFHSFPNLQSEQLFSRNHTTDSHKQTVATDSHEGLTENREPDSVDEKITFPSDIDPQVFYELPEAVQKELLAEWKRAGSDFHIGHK
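Pol iota at 10 nM preincubated 15 min with compounds at room temperature; reaction started with fluorescent substrate, 50 nM final. Fluorescence read kinetically at 0 and 10 min; buffer-only wells as negative control.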
L3MBTL1 block = blocks human L3MBTL1; AlphaScreen L3MBTL1–H3K9me1 peptide binding; Potency, µM (series often up to 57.1 µM), for inactives: top-dose activity, negative = inhibition, most hits filed as inhibitors; actives 0.66% (n = 230,000); AID 485360; also: % is scaled to controls: 0 for no effect and ±100 for the full control effect; nearly all actives have a fitted effect of over 60% in size
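AlphaScreen proximity signal between nickel-chelate acceptor and streptavidin donor beads (final 10 ug/mL) reports binding of 50 nM L3MBTL1 to 75 nM biotin-H3 K9me1 peptide; complex incubated with compounds 30 min at room temperature; cefsulodin titration as control.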
POLB inh = DNA polymerase beta (human) inhibition | P06746 | Pol beta primer extension/strand displacement, fluorescence kinetic | Potency, µM (highest dose often 114 µM), inactives show at the highest dose activity change, negative = inhibition, most hits filed as inhibitors | actives 1.3% (n = 340,000) | AID 485314; also: % is scaled to controls: 0 for no effect and ±100 for the full control effect
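Homogeneous kinetic assay of primer extension and strand displacement by 10 nM Pol beta, preincubated 15 min at room temperature with compound before 50 nM substrate (final) was added. Read at 0 and 10 min; four-parameter Hill fit.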
WRN helicase inh = inhibitors of human WRN helicase | actives 0.46% (n = 360,000) | WRN helicase unwinding, fluorescent forked duplex, kinetic | Potency, µM (top dose mostly 114 µM), for the others: at the highest dose activity change, negative = inhibition, usual class: inhibitors | AID 651768 | Q14191; also: % is scaled to controls: 0 for no effect and ±100 for the full control effect; nearly all actives have a fitted effect of over 55% in size
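Primary qHTS, 1536-well format. 20 nM WRN + compound, 15 min RT; start with 100 nM forked fluorophore/quencher duplex, 2 mM ATP (final); kinetic read ex 525/em 598 nm.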
Active calls of the source: *; ? = inconclusive; . = no result given; ! = a repeat was not active; [ ] = dose if it differs, or a comment. Calls follow the shape of the dose curve; as a rule, active = well fitted curve in the direction sought with a large enough effect; inconclusive = small, poorly fitted or top-dose-only effect, or another doubt; inactive = no such curve, though single readings can be large; an effect the other way counts as inactive or inconclusive. Potency is read from the fitted curve at half-maximal effect.

SMILES	Pol kappa inh	Pol eta inh	POLI inh	L3MBTL1 block	POLB inh	WRN helicase inh
O=C(N/N=C/c1c(O)ccc2ccccc12)c1ccc(CO)nc1	1%	-11%	-15%	3.5µM*	-14%	-15%[57.1 µM]
COc1ccc2nc(Cl)c(C3CC(c4ccco4)=NN3C(=O)CCC(=O)O)cc2c1 (stereo not drawn)	-1%	?	-7%	-8%	24%	-10%
CC(C)(C)OC(=O)C[C@@H]1C/C=C\C[C@H](CC(=O)NCCO)C(=O)N[C@H](Cc2ccccc2)COC1=O	2%	-13%	45%	-9%	.	3%
CC1CCCCC1NS(=O)(=O)c1ccc(S(=O)(=O)NCc2ccncc2)cc1 (stereo not drawn)	0%	-9%	?	52%	71µM*	-22%
O=C1Cc2cc(S(=O)(=O)N3CCNCC3)ccc2N1	-1%	?	32µM*	3%	.	4%[11.6 µM]
COc1ccc(NC(=O)c2ccc3c(c2)C(=O)N(Cc2ccncc2)C3=O)cc1S(N)(=O)=O	-10%	?	32µM*	2%	.	?
Cc1ccc(NC(=O)Cn2c(=O)n(Cc3ccc4c(c3)OCO4)c(=O)c3ccccc32)c(C)c1	7%	-17%	25%	.	?	.
COc1ccc(N2CCN(C(=O)C3Cc4ccccc4CN3C(=O)c3ccco3)CC2)cc1 (stereo not drawn)	-17%	-3%	-1%	-3%	.	-14%
Cc1ccc(-c2nn(-c3ccccc3)cc2C(=O)NCC2CCCO2)cc1 (stereo not drawn)	5%	-15%	14%	-6%	.	5%
CC(=O)Nc1ccc(NS(=O)(=O)c2ccc3c(c2)CCCN3C(C)=O)cc1	-3%[60.1 µM]	-13%	26%	.	-3%	.
Cc1ccc(NC(=O)N(Cc2cn(C)c3ccccc23)C2CCCCC2)cc1C	-10%	-28%	3%	.	-2%	.
CCCCSc1nc(O)c(C2OC(=O)c3c2ccc(OC)c3OC)c(=O)n1C (stereo not drawn)	3%	-2%	?	-1%	40%	-21%
CCc1cccc(NC(=O)CCS(=O)(=O)c2ccc3c(c2)NC(=O)CO3)c1	15%	-16%	2%	.	3%	0%
O=C(CCn1c(=O)oc2ccccc21)NCc1ccc2c(c1)OCO2	6%	-9%	2%	34%	-2%	4%
CCOC(=O)CSC(=S)NC(=O)c1ccc(OC)cc1	-9%	5%	5%	7%	22%	-2%
CCCNC(=O)Nc1cc(OCC)c(N2CCOCC2)cc1OCC	-12%	-2%	6%	13%	-22%	-7%
CC1=Nc2cc(C(=O)NC3CCCC3)ccc2Sc2ccc(Br)cc21	-11%	-12%	8%	.	21%	.
COc1ccc(S(=O)(=O)N(CC(=O)O)c2ccccn2)cc1	-13%	-2%	45%	.	7%	-3%
C=CCn1c(C)cc(C(=O)Cn2c(C(C)O)nc3ccccc32)c1C (stereo not drawn)	-1%	-19%	137%	-4%	61%	-3%
C[C@@H](NC(=O)/C(C#N)=C/c1ccc(O)c(O)c1)c1ccccc1	?	14µM*!	?	-27%	10%[57.1 µM]	-14%
Cc1ccc2c(c1)N(CC(=O)NCc1ccccc1Br)C(=O)c1cccnc1O2	-4%	11%	-24%	.	-4%	.
COc1ccc(Cn2cc3c(-c4ccc(F)cc4)nnc-3c3cc(OC)c(OC)cc32)cc1	-4%	-14%	-13%	4%	79µM*	40%
COc1ccc(/C=C2/SC(=S)N(NS(=O)(=O)c3ccccc3)C2=O)cc1	-16%	89µM*	76%	.	3%	?
Cc1ccc(CNC(=O)C2=NNC(=O)CC2)cc1	-13%	-4%	18%	8%	39%	0%
CCOc1ccc(C(=O)NCc2ccco2)cc1	?	?	?	-21%	22µM*	-13%[57.1 µM]
SMILES	Pol kappa inh	Pol eta inh	POLI inh	L3MBTL1 block	POLB inh	WRN helicase inh
COc1ccc(CNC(=O)CCc2c(C)c3cc4c(C)c(C)oc4cc3oc2=O)cc1OC	-18%	-17%	-16%	.	1.6µM*	.
COc1cc(/C=C2/SC(=S)N(c3c(C)n(C)n(-c4ccccc4)c3=O)C2=O)ccc1O	-22%	?	28µM*	-7%	28µM*	?
Nc1ccc(S(=O)(=O)Nc2nc3ccccc3o2)cc1	?	45µM*	?	-4%	79µM*	-8%[11.6 µM]
COc1ccc(N2CC(C(=O)Nc3ccc(S(=O)(=O)Nc4nccs4)cc3)CC2=O)c(OC)c1 (stereo not drawn)	?	50µM*	?	-5%	.	2%
COc1ccc(CNC(=O)C2CCN(S(=O)(=O)Cc3ccccc3)CC2)cc1	-1%	-11%	7%	.	14µM*	.
O=C(COc1ccc2ccccc2c1)NNC(=O)c1ccc([N+](=O)[O-])cc1	-20%	79µM*	?	-23%	8.9µM*	-17%
c1nc(SSc2ncnc3nc[nH]c23)c2[nH]cnc2n1	-5%	-11%	?	.	.	40µM*
CC(/C=N/NC(=O)CSc1nc2ccccc2n1C)=C\c1ccco1	?	14µM*	56µM*	-15%	?	-35%
CC1=NN(c2ccc(C)c(C)c2)C(=O)/C1=C/c1ccc2c(c1)n(C)c(=O)n2C	-24%	-11%	1.4µM*	-9%	34%	-5%
CC(=O)N(/N=C1\Sc2ccccc2C1=O)c1cccc(C)c1	1%	20µM*	?	-18%	-2%	-13%[11.6 µM]
COc1ccc(C(=O)/C=C/Nc2ccc(S(=O)(=O)Nc3ncccn3)cc2)cc1	.	.	.	-2%	15%	.
COc1cc(/C=C2/C(=O)N(c3ccc([N+](=O)[O-])cc3)N=C2N2CCOCC2)ccc1O	-9%	?	0.89µM*	-10%	-10%	2%
Nc1ccc(C(=O)Nc2ccc(Nc3ccncc3)cc2)cc1	-26%	5%	?	-17%	32µM*	2%
C=C1c2cccc(O)c2C(O)=C2C(=O)[C@@]3(O)C(O)=C(C(N)=O)C(=O)[C@@H](N(C)C)[C@@H]3[C@@H](O)[C@H]12	1.8µM*	.	.	.	.	.
Cc1ccc(NC(=O)C(=Cc2ccc(C(=O)O)cc2)C(=O)Nc2ccc(C)cc2C)c(C)c1	8%	79µM*	13µM*	0%	-25%	?
Oc1ccc(N=Cc2ccc(OCc3ccccc3)cc2)cc1	-22%	22µM*	?	?	2%	-19%
C/C(=N\NC(=O)c1c(Cl)cnn1C)c1cccc(NC(=O)COc2ccccc2)c1	-12%	5%	9%	1%	0%	-9%
Cc1c(OCc2ccc(C(=O)O)o2)ccc2c3c(c(=O)oc12)CCC3	5%[60.1 µM]	18µM*	40µM*	?	35µM*	-27%
